Results on 100 molecules are retold here after PubChem BioAssay AID504339 (National Center for Advancing Translational Sciences (NCATS), 2011).

The campaign covered roughly 390,000 compounds. About 17,000 (4.4%) were called active. Where a call stands in place of a potency, no number is given. Another 8% or so got no clear call; they are omitted. The sample holds actives, similar compounds and a random draw of the others, so the mix is not that of the screen. Values without a mark were called inactive. The call rests on the fitted dose curve; in most records, active means well fitted inhibition curve with a large enough effect; inconclusive means small, poorly fitted or top-dose-only effect; inactive means no such curve, though single readings can be large or run the other way.
Potency means the concentration at half of the fitted maximal effect.

Lysine-specific demethylase 4A (Homo sapiens), sequence (O75164 whole entry, looked up, the tested form may be a part): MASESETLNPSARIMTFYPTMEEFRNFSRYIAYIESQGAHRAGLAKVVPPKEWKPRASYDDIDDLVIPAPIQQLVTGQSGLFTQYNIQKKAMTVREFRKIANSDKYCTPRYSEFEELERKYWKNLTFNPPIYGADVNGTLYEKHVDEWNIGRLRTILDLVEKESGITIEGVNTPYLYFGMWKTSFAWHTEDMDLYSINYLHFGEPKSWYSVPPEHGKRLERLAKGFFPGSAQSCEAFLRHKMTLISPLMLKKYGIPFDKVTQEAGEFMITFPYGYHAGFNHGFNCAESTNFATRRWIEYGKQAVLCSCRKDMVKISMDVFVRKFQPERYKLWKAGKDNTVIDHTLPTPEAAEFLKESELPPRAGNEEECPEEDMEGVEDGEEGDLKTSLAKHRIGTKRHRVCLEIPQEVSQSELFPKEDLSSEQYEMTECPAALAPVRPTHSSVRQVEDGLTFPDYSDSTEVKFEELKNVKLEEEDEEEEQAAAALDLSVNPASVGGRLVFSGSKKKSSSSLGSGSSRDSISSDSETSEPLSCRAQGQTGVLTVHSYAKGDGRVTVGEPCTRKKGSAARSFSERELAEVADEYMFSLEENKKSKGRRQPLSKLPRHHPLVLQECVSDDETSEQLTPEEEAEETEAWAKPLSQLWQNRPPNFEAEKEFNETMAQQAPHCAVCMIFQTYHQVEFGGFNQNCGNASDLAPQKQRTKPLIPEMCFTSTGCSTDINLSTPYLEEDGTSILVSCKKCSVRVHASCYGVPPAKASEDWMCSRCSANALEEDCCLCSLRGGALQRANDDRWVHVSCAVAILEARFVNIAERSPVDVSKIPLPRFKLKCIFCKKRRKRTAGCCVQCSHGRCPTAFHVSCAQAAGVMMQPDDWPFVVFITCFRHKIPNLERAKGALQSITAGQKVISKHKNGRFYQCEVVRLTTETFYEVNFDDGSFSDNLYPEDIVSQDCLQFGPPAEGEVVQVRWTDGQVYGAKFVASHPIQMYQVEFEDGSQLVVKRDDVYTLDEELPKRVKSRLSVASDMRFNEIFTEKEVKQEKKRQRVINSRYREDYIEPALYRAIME

The assay concerns the target Lysine-specific demethylase 4A (Homo sapiens) (UniProt O75164). The assay can be described thus: qHTS Assay for Inhibitors of JMJD2A-Tudor Domain. Further: nearly all actives have a fitted effect of over 50% in size. The note with it: AlphaScreen JMJD2A-Tudor / H3K4me3 peptide binding; series mostly up to 114 µM. (qHTS replaces the single test concentration by a dilution series.)
Consider `COc1ccc(C(=O)NCCCN2CCOCC2)cc1Br`, for which the Potency result is “inactive”. Same read-out and setting: in the case of `Cc1ccc(C)c(N2CCN(CCCNC(=O)Nc3ccc(Cl)cc3)CC2)c1` it was “inactive”; in that of `Cc1ccc(SCC(=O)N2CCN(c3ccc(F)cc3)CC2)cc1`, “inactive”; in that of `CCOc1ccc(CNC(=O)c2ccc3c(c2)nnn3C2CCCC2)cc1`, “inactive”. On to `CCc1ccc(S(=O)(=O)Nc2ccc(C)c(NS(C)(=O)=O)c2)cc1`, for which the Potency result was “inactive”. Same read-out and setting: in the case of `CCOC(=O)N1CCN(C(=O)C2CCN(Cc3ccc(OC)cc3OC)CC2)CC1` it was 1 µM (active). The same measure, in the same setting: in the case of `CC(Oc1ccccc1[N+](=O)[O-])C(=O)N/N=C/c1ccoc1` (stereo not given) it was “inactive”; in that of `CC1CCc2noc(NC(=O)c3ccc([N+](=O)[O-])cc3)c2C1` (stereo not given), “inactive”; in that of `COc1cccc(C(=O)OCc2cc(=O)oc3c(C)c(C)ccc23)c1OC`, 79.4 µM (active). Same read-out and setting: in the case of `COc1ccc(CCNCc2c(C(=O)O)c(C)n(Cc3cccc(C)c3)c2C)cc1OC` it was “inactive”; in that of `O=c1cc(CCl)nc2scc(-c3ccccc3)n12`, “inactive”. With `Nc1ccc2c(c1)C(=Cc1cccnc1)c1ccccc1-2`, the Potency is 35.5 µM (active).

For `O=[S+]([O-])(c1ccc2c(c1)OCCO2)N1CCN([S+](=O)([O-])c2c(Cl)cc(Cl)cc2Br)CC1`, the Potency entry is “inactive”.

For the molecule `COc1ccc(-c2ccc(CNCCCN3CCOCC3)o2)cc1Cl`, the Potency entry was “inactive”.

In the case of `O=c1cc(-c2ccccc2)n2c(SCc3ccccc3)nnc2[nH]1`, the Potency result was “inactive”. The same measure, in the same setting: as for `COC(=O)CCNC(=O)c1ccc2[nH]c(C)c(C)c2c1`, the entry is “inactive”; as for `Cc1cccc(-n2ncc(C(=O)N3CCC(C)CC3)c2C2CCN(C(=O)OC(C)(C)C)CC2)c1`, “inactive”; as for `Cc1ccc(C(C)C)cc1OCCN1CCCC1`, 79.4 µM (active).

Take `CCN1C(=O)[C@@H]2[C@@H](c3ccc(-c4ccc(OC)cc4)c(OC)c3)N3CCC[C@@]3(C(=O)OC)[C@@H]2C1=O`: the Potency entry is “inactive”. Consider `O=C(Nc1ccc(N2CCOCC2)cc1)c1ccc2c(c1)OCO2`, for which the Potency is 20 µM (active).

As to `COc1ccc(-c2cc(C(F)(F)F)nc(SCC(=O)N(C)Cc3ccccc3)n2)cc1OC`, the Potency entry was “inactive”. The same measure, in the same setting: in the case of `COc1ccc(Cc2nnc(SC)[nH]c2=O)cc1` it was “inactive”; in that of `COc1cc(OC)c(NC(=O)c2c3c(nn2C)-c2ccccc2SC3)cc1Cl`, “inactive”. Same read-out and setting: as for `CCCOc1ccc(C2c3c(-c4ccccc4O)n[nH]c3C(=O)N2Cc2cccnc2)cc1` (stereo not given), the entry is “inactive”; as for `O=C(Nc1ccccc1Cl)N1CCC(CN2CCCC2)CC1`, “inactive”; as for `CCOc1ccc(C2c3[nH]c4ccccc4c3CCN2Cc2cn(CC)nc2C)cc1` (stereo not given), “inactive”. Take `Oc1ccc(Cl)cc1C1C=C(c2ccc3c(c2)OCO3)NC(c2ccc(F)c(Br)c2)N1` (stereo not given): the Potency entry was “inactive”. `COc1ccc(-c2nc(SCC(=O)N3CCCCC3C)n[nH]2)cc1` (stereo not given): the Potency entry is “inactive”. Same read-out and setting: in the case of `O=C(O)c1cscn1` it was 4.47 µM (active).

Regarding `COCC(C)N=CC1=C(O)CC(C)(C)CC1=O` (stereo not given), the Potency result was “inactive”.

As to `CCOC(=O)c1ccc(NC(=O)CCS(=O)(=O)c2ccc3c(c2)oc(=O)n3C)cc1`, the Potency result was “inactive”.

Regarding `COC(=O)c1ccc(/C=N/OCC(=O)Nc2cc(F)ccc2F)cc1`, the Potency result was “inactive”.

As for `Cc1ccc(-n2c(SCC(=O)Nc3cccc(F)c3)nc3c(oc4ccccc43)c2=O)cc1C`, the Potency result is “inactive”.

Consider `O=C(c1cccc(Cl)c1)N1CCN(Cc2ccccc2)CC1`, for which the Potency result is “inactive”. The same measure, in the same setting: as for `CCc1ccccc1N1C(=O)C2C3CC(=O)C(c4ccccc43)C2C1=O` (stereo not given), the entry is “inactive”.

As to `COc1ccc(S(=O)(=O)Nc2cc3c(C(=O)OC(C)C)c(C)oc3c3ccccc23)cc1`, the Potency entry was “inactive”. In the case of `CSc1ccc(CCNC(=O)c2cc(C)nc3c2c(C)nn3-c2cccc(F)c2)cc1`, the Potency result was “inactive”.

Regarding `COc1ccccc1CNC(=O)CCCn1c(=O)c2ccccc2n(CC(=O)Nc2ccc(C)cc2Cl)c1=O`, the Potency entry was “inactive”. Same read-out and setting: as for `COc1ccc(Cn2ccn(Cc3cccc(OC)c3)c(=O)c2=O)cc1`, the entry is “inactive”; as for `CC(=O)N1CCCc2cc(S(=O)(=O)N3CCC(C(=O)NCc4ccc(C)cc4)CC3)ccc21`, “inactive”; as for `O=C(CNC(=O)c1ccccc1)OC(C(=O)Nc1cc([N+](=O)[O-])ccc1F)c1ccccc1` (stereo not given), “inactive”.

Take `Cc1ccc(N(C)C(=O)C2CCN(S(=O)(=O)c3ccc4c(c3)CCCN4C(=O)C3CCC3)CC2)cc1`: the Potency result was “inactive”.

In the case of `N#Cc1nc(-c2ccc(OCc3ccccc3)cc2)oc1NCCCN1CCOCC1`, the Potency was 35.5 µM (active). On the same count and under the same terms, in the case of `O=C(NCc1cccnc1)C(=O)NCC(c1cccnc1)N1CCN(c2ccccc2)CC1` (stereo not given) it was “inactive”. Still for that read-out and setting: as for `CCOC(=O)c1ccc(NC(=O)Cn2cc(S(=O)(=O)Cc3ccccc3F)c3ccccc32)cc1`, the entry is “inactive”; as for `CC(=O)Nn1cc2c(=O)n(C)c(=O)n(C)c2c1`, “inactive”; as for `Cc1ccc(C)c(NC(=O)C2CC(=O)N(C(C)C)C2)c1` (stereo not given), “inactive”. For `COc1ccc(N2CCC(N3CCN(C)C(CCO)C3)CC2)cc1` (stereo not given), the Potency result was “inactive”. Same read-out and setting: in the case of `CC(C)c1cc(N=O)cc(C(C)C)c1O` it was “inactive”. In the case of `COC(=O)c1cc(NC(=O)CN2CCN(C(C)=O)CC2)cc(C(=O)OC)c1`, the Potency entry was “inactive”. On the same count and under the same terms, as for `CCn1c(COc2c(C)cccc2C)nnc1SCc1nc2ccccc2c(=O)[nH]1`, the entry is “inactive”. For `CCN1CCN(CCCCOc2ccccc2F)CC1`, the Potency is 0.794 µM (active). Same read-out and setting: in the case of `Cc1ccc(-c2nnc(SCC(=O)NCc3ccccc3)nc2-c2ccc(C)cc2)cc1` it was “inactive”; in that of `CC(=O)N1CCN(CC(=O)Nc2ccc(SC(F)F)cc2)CC1`, “inactive”; in that of `Cn1c(COc2ccccc2C(C)(C)C)nc2ccccc21`, “inactive”. `CC[C@@H](C)[C@@H](C(=O)N1CCN(C(=O)OC(C)(C)C)CC1)n1cc(CCC(=O)O)nn1`: the Potency result was “inactive”. Consider `COc1ccc(CC(=O)N2CC(=O)Nc3ccc(Br)cc3C2c2ccc(F)cc2)cc1OC` (stereo not given), for which the Potency entry was “inactive”. In the case of `COc1ccc2c(c1OC)C(=O)N(c1ncn[nH]1)C2`, the Potency was 39.8 µM (active).

`COc1cccc(CNC(=O)CCc2nc(-c3ccc(C)cc3)no2)c1`: the Potency result is “inactive”. In the case of `COC(=O)c1cccc(Cn2nnc3sc4c(c3c2=O)CCC(C(C)(C)C)C4)c1` (stereo not given), the Potency result was “inactive”. Turning to `CCOC(=O)c1c(NC(=O)CSc2cn(CCNC(=O)c3cccc(C(F)(F)F)c3)c3ccccc23)sc2c1CCC2`, the Potency result is “inactive”.

Take `COc1cc2c(=O)c(S(=O)(=O)c3ccc(C(C)C)cc3)cn(Cc3ccccc3C)c2cc1OC`: the Potency entry is “inactive”. Same read-out and setting: in the case of `CCOc1ccc(N(Cc2ccccc2)C(=O)c2nc(S(C)(=O)=O)ncc2Cl)cc1` it was “inactive”.

As for `C#CCOCCOCCOCCNc1nc(N2CCN(C(=O)C([C@@H](C)CC)n3cc(C(N)COC(=O)C(F)(F)F)nn3)CC2)nc(N2CCN(C(=O)[C@H](CCCCN)n3cc(C(N)CC(C)C)nn3)CC2)n1` (stereo not given in full), the Potency is 56.2 µM (active).

Turning to `CCN1CCN(C(C(=O)NC2CCCC2)c2cc3c(cc2[N+](=O)[O-])OCO3)CC1` (stereo not given), the Potency entry was “inactive”. The same measure, in the same setting: in the case of `OCCn1c(-c2ccccc2)csc1=Nc1ccccc1` it was 56.2 µM (active); in that of `COc1ccc(C(=O)/C=C/Nc2ccccn2)cc1`, “inactive”. Same read-out and setting: in the case of `CC1CCCC(N2CCN(C(=O)c3ccc(F)cc3)CC2)C1` (stereo not given) it was 10 µM (active); in that of `CN(C)/C=C1/Nc2ccccc2C1=O`, 50.1 µM (active); in that of `COc1ccc(C)cc1NC(=O)C(=O)NCCc1sc(-c2cccc(C)c2)nc1C`, “inactive”.

`CC(=O)c1ccc(NC(c2ccc(F)cc2)c2nnc(-c3ccccc3)o2)cc1` (stereo not given): the Potency result is “inactive”. For the molecule `O=C(Nc1ccccc1)C1CC(=O)n2c(nc3ccccc32)N1` (stereo not given), the Potency was 8.91 µM (active). Same read-out and setting: as for `O=C1CN(C(=O)Nc2ccccc2C(F)(F)F)C(c2ccccc2)c2c(sc3c2CCCC3)N1` (stereo not given), the entry is “inactive”; as for `CCC(Sc1nnc(-c2ccc(OC)cc2)c(-c2ccc(OC)cc2)n1)C(=O)NC1CCCCC1` (stereo not given), “inactive”; as for `COc1ccc(N2CCN(S(=O)(=O)c3ccc(-c4coc(C)n4)cc3)CC2)cc1`, “inactive”. Still for that read-out and setting: as for `Cc1cc(C)n2nc(C(=O)N3CCN(Cc4ccc5c(c4)OCO5)CC3)nc2n1`, the entry is “inactive”; as for `COc1ccccc1C(=O)N/C(=C/c1ccc2c(c1)OCO2)C(=O)Nc1cccc(C(=O)O)c1`, “inactive”.

Turning to `COc1ccc(N2CCN(C(=O)C3CCN(C(=O)c4ccccc4Cl)CC3)CC2)cc1`, the Potency entry is “inactive”.

As for `C=CCn1c(SCC(=O)NC)nnc1C12CC3CC(CC(C3)C1)C2`, the Potency result was “inactive”. For `O=[N+]([O-])c1ccc(N2CCN(c3ccc(O)cc3)CC2)c(Cl)c1`, the Potency was 44.7 µM (active). As for `O=C(O)CCC(=O)NCc1ccc(C(=O)O)cc1`, the Potency entry was “inactive”. Still for that read-out and setting: in the case of `O=C(CCc1[nH]c2ccccc2c1Sc1ccccc1)N(CCO)CCO` it was 79.4 µM (active); in that of `CCOc1ccc(NC(=O)CCS(=O)(=O)c2cccc3nsnc23)cc1`, “inactive”; in that of `COc1ccc(-n2nc(C(=O)NCCc3ccc(Cl)cc3)c3c4ccccc4n(C)c3c2=O)cc1Cl`, “inactive”.

`OCCN(Cc1ccccc1)Cc1ccc(Cl)cc1`: the Potency is 10 µM (active). With `O=[N+]([O-])c1ccccc1/C=C/CN1CCC(O)CC1`, the Potency was 8.91 µM (active). Still for that read-out and setting: as for `CCn1c(SCC(=O)NNC(=O)c2ccc(OC)cc2)nnc1C(C)C`, the entry is “inactive”. As for `CC1CC(C)CN(c2oc(-c3ccc(OCc4ccc(Cl)cc4)cc3)nc2C#N)C1` (stereo not given), the activity change, negative = inhibition was -19.2% [at 57.1 µM]. For the molecule `COc1cc(OC)c(NC(=O)c2nc(-c3ccncc3)no2)cc1Cl`, the Potency result is “inactive”. On the same count and under the same terms, as for `CCN(CC)c1nc(C#N)nc(OC)n1`, the entry is “inactive”; as for `COc1ccc(NC(=O)CSc2nc(N)c(-c3ccccc3)c(=O)[nH]2)cc1`, “inactive”; as for `Cc1ccc2[nH]cc(CCCN3C(=O)c4ccccc4C3=O)c2c1`, 22.4 µM (active). Same read-out and setting: in the case of `COc1ccc(-c2noc(CSc3nc4ccc(C)cc4[nH]3)n2)cc1` it was “inactive”; in that of `Clc1c(OCCCn2ccnc2)ccc2ccccc12`, 56.2 µM (active). On the same count and under the same terms, in the case of `CCC(=O)Nc1nnc(S(=O)(=O)N(CC(C)C)c2ccccc2)s1` it was “inactive”; in that of `COC(=O)c1ccccc1NC(=O)Cn1c(=O)n(-c2cccc(C(F)(F)F)c2)c(=O)c2c(C)c(C)sc21`, “inactive”; in that of `O=C(COC(=O)c1ccc(F)cc1F)Nc1ncccn1`, 28.2 µM (active).

`CCNC(=S)N1CCN(c2ncccn2)CC1`: the Potency result was “inactive”.

Take `COc1ccc(C2Nc3ccccc3C(=O)N2Cc2ccc(CNC(=O)CO)cc2)cc1COc1ccc(NC(C)=O)cc1` (stereo not given): the Potency was 79.4 µM (active).

As to `CN(C)c1ccc(C(CNC(=O)c2ccc(F)cc2)c2c[nH]c3ccccc23)cc1` (stereo not given), the Potency was 25.1 µM (active).
